Measurements from paper PMC11062922 (Nature Chemical Biology, 2023).
Where two headings read alike, the source gives them in different places.

How the values were obtained:
Design in all cases: species or system human, MV4-11 + K-562 + COLO205 + SK-N-BE2 + OVCAR-8
ADRBK1 = settings: read-out: apparent Kd, n = 1
CDK6 = settings: read-out: apparent Kd, n = 1
ERBB3 = settings: read-out: apparent Kd; compound concentrations:100 nM and 1000 nM (sheet 'Samples'); n = 1
RIOK2 = settings: read-out: apparent Kd, n = 1
ADCK5 = settings: read-out: apparent Kd; compound concentrations:100 nM and 1000 nM (sheet 'Samples'); n = 1
CDK4 = settings: read-out: apparent Kd; compound concentrations:100 nM and 1000 nM (sheet 'Samples'); n = 1
GSK3A = settings: read-out: apparent Kd; compound concentrations:100 nM and 1000 nM (sheet 'Samples'); n = 1
AKT1 = settings: read-out: apparent Kd; compound concentrations: 100 nM and 1000 nM (sheet 'Samples'), CATDS: 0.124475037217828; n = 1
AKT2 = settings: read-out: apparent Kd; compound concentrations: 100 nM and 1000 nM (sheet 'Samples'), CATDS: 0.124185471208428; n = 1
AKT3 = settings: read-out: apparent Kd; compound concentrations: 100 nM and 1000 nM (sheet 'Samples'), CATDS: 0.12570475509553999; n = 1
ILK = settings: read-out: apparent Kd; compound concentrations: 100 nM and 1000 nM (sheet 'Samples'), CATDS: 0.12734816485016201; n = 1
MAP2K2 = settings: read-out: apparent Kd; compound concentrations: 100 nM and 1000 nM (sheet 'Samples'), CATDS: 0.12469214085712101; n = 1
ADK = settings: read-out: apparent Kd, compound concentrations: 100 nM and 1000 nM (sheet 'Samples'), n = 1
ADCK3 = settings: read-out: apparent Kd; compound concentrations: 100 nM and 1000 nM (sheet 'Samples'), CATDS: 0.21121986416857899; n = 1
RIPK2 = settings: read-out: apparent Kd, compound concentrations: 100 nM and 1000 nM (sheet 'Samples'), n = 1
RIPK3 = settings: read-out: apparent Kd; compound concentrations: 100 nM and 1000 nM (sheet 'Samples'), CATDS: 0.31380158399753799; n = 1
CLK3 = settings: read-out: apparent Kd; compound concentrations: 100 nM and 1000 nM (sheet 'Samples'), CATDS: 0.62903265036008305; n = 1
COX5A = settings: read-out: apparent Kd; compound concentrations: 100 nM and 1000 nM (sheet 'Samples'), CATDS: 3.6331945852285497E-2; n = 1
CSNK1A1 = settings: read-out: apparent Kd; compound concentrations: 100 nM and 1000 nM (sheet 'Samples'), CATDS: 6.6366617124681102E-2; n = 1
CSNK1D = settings: read-out: apparent Kd; compound concentrations: 100 nM and 1000 nM (sheet 'Samples'), CATDS: 0.21669980545697101; n = 1
CSNK1E = settings: read-out: apparent Kd; compound concentrations: 100 nM and 1000 nM (sheet 'Samples'), CATDS: 0.13524385654208201; n = 1
CSNK1G1 = settings: read-out: apparent Kd; compound concentrations: 100 nM and 1000 nM (sheet 'Samples'), CATDS: 3.36950722911461E-2; n = 1
CSNK1G3 = settings: read-out: apparent Kd; compound concentrations: 100 nM and 1000 nM (sheet 'Samples'), CATDS: 3.7890071369445298E-2; n = 1
DJA1 = tested on: T1, DJA1; settings: read-out: apparent Kd; compound concentrations: 100 nM and 1000 nM (sheet 'Samples'), CATDS: 3.3060215115758199E-2; n = 1
T1 construct: gene DNAJA1

MAP4K5 = settings: read-out: apparent Kd; compound concentrations: 100 nM and 1000 nM (sheet 'Samples'), CATDS: 3.4056635134305298E-2; n = 1
MAPK10 = settings: read-out: apparent Kd; compound concentrations: 100 nM and 1000 nM (sheet 'Samples'), CATDS: 4.2468368704664097E-2; n = 1
MAPK11 = settings: read-out: apparent Kd; compound concentrations: 100 nM and 1000 nM (sheet 'Samples'), CATDS: 0.108415283939704; n = 1
MAPK14 = settings: read-out: apparent Kd; compound concentrations: 100 nM and 1000 nM (sheet 'Samples'), CATDS: 0.505182268244599; n = 1
MAPK9 = settings: read-out: apparent Kd; compound concentrations: 100 nM and 1000 nM (sheet 'Samples'), CATDS: 5.19093996737921E-2; n = 1
MAPKAPK2 = settings: read-out: apparent Kd; compound concentrations: 100 nM and 1000 nM (sheet 'Samples'), CATDS: 0.16433458855485; n = 1
NLK = settings: read-out: apparent Kd; compound concentrations: 100 nM and 1000 nM (sheet 'Samples'), CATDS: 5.68204402660955E-2; n = 1
PKN3 = settings: read-out: apparent Kd; compound concentrations: 100 nM and 1000 nM (sheet 'Samples'), CATDS: 3.0507466694278802E-2; n = 1
PRKCA = settings: read-out: apparent Kd; compound concentrations: 100 nM and 1000 nM (sheet 'Samples'), CATDS: 4.1145920495800903E-2; n = 1
PRKCB = settings: read-out: apparent Kd; compound concentrations: 100 nM and 1000 nM (sheet 'Samples'), CATDS: 3.4087347473579097E-2; n = 1
PRKD2 = settings: read-out: apparent Kd; compound concentrations: 100 nM and 1000 nM (sheet 'Samples'), CATDS: 3.50594175571005E-2; n = 1
PRKD3 = settings: read-out: apparent Kd; compound concentrations: 100 nM and 1000 nM (sheet 'Samples'), CATDS: 3.1320583757310602E-2; n = 1
[1] = compound concentrations:100 nM and 1000 nM (sheet 'Samples')

CCc1cc(Nc2nccc(-c3c(-c4ccc(OC)c(C(=O)Nc5c(F)cccc5F)c4)nc4ccccn34)n2)c(OC)cc1N1CCC(N2CCN(S(C)(=O)=O)CC2)CC1 [GSK1904529]
potency estimated from few doses (ADRBK1; [1]): 2.03 µM | potency estimated from few doses (CDK6; [1]): 2.37 µM | potency estimated from few doses (ERBB3): 1.36 µM | potency estimated from few doses (RIOK2; [1]): 2.22 µM

O=C(Nc1n[nH]c2nc(-c3nccs3)c(Br)cc12)C1CCCC1 [SB-742609]
potency estimated from few doses (ADCK5): 1.31 µM | potency estimated from few doses (CDK4): 1.11 µM | potency estimated from few doses (GSK3A): 0.519 µM

Cl.Nc1n[nH]c2cc(-c3ccccn3)ccc12 [GSK2189892A]
potency estimated from few doses (ADRBK1; compound concentrations: 100 nM and 1000 nM (sheet 'Samples'), CATDS: 0.135716479442168): 1.47 µM | potency estimated from few doses (AKT1): 1.73 µM | potency estimated from few doses (AKT2): 1.74 µM | potency estimated from few doses (AKT3): 1.7 µM | potency estimated from few doses (CDK6; compound concentrations: 100 nM and 1000 nM (sheet 'Samples'), CATDS: 0.119736809743275): 1.88 µM | potency estimated from few doses (ILK): 1.66 µM | potency estimated from few doses (MAP2K2): 1.73 µM | potency estimated from few doses (RIOK2; compound concentrations: 100 nM and 1000 nM (sheet 'Samples'), CATDS: 0.119525040636944): 1.88 µM

O=C(Nc1n[nH]c2nc(-c3ccco3)c(Br)cc12)C1CC1 [SB-739452]
potency estimated from few doses (ADK; CATDS: 1): 1.72 µM

CC(C)S(=O)(=O)c1ccc2nccc(Nc3ccc4scnc4c3)c2c1 [GSK872]
potency estimated from few doses (ADCK3): 0.483 µM | potency estimated from few doses (RIPK2; CATDS: 0.926895955727292): 0.00251 µM | potency estimated from few doses (RIPK3): 0.0707 µM

COc1ccc2cc(-c3nc(-c4ccccc4C(C)C)[nH]c3-c3ccncc3)ccc2c1 [SB-660566]
potency estimated from few doses (ADRBK1; compound concentrations: 100 nM and 1000 nM (sheet 'Samples'), CATDS: 0.41489344635778702): 2.07 µM | potency estimated from few doses (CLK3): 0.865 µM

Cl.Cl.Cl.Fc1ccc(-c2ncn(C3CCNCC3)c2-c2ccnc(Nc3ccccc3)n2)cc1.Fc1ccc(-c2ncn(C3CCNCC3)c2-c2ccnc(Nc3ccccc3)n2)cc1 [SB-238039-R]
potency estimated from few doses (ADK; CATDS: 3.8521875066841203E-2): 0.704 µM | potency estimated from few doses (COX5A): 0.873 µM | potency estimated from few doses (CSNK1A1): 0.131 µM | potency estimated from few doses (CSNK1D): 0.00661 µM | potency estimated from few doses (CSNK1E): 0.0185 µM | potency estimated from few doses (CSNK1G1): 1.18 µM | potency estimated from few doses (CSNK1G3): 0.747 µM | potency estimated from few doses (DJA1): 1.29 µM | potency estimated from few doses (MAP4K5): 1.13 µM | potency estimated from few doses (MAPK10): 0.504 µM | potency estimated from few doses (MAPK11): 0.0327 µM | potency estimated from few doses (MAPK14): 0.00159 µM | potency estimated from few doses (MAPK9): 0.27 µM | potency estimated from few doses (MAPKAPK2): 0.0118 µM | potency estimated from few doses (NLK): 0.206 µM | potency estimated from few doses (PKN3): 1.9 µM | potency estimated from few doses (PRKCA): 0.56 µM | potency estimated from few doses (PRKCB): 1.13 µM | potency estimated from few doses (PRKD2): 1 µM | potency estimated from few doses (PRKD3): 1.66 µM | potency estimated from few doses (RIPK2; CATDS: 4.9528140659543501E-2): 0.311 µM
